The list is not random: actives were taken first. Their share in the collection is about 12%.
Lmaj promast: Leishmania major promastigote growth inhibition. Leishmania major promastigotes, resazurin fluorescence viability. AID 1063. 9% of 200,000 active. inhibition, % at 10 µM; in the data active = inhibition above about 50%;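 note: promastigotes grown with compound for 44 hours at 28 °C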
WT yeast gro inh: growth inhibition of WT yeast, mitochondrial fusion screen; mitochondrial fusion phenotypic screen, WT strain; inhibition, % at 10 µM; 2.1% of 190,000 active; in the data active = inhibition above about 58%; tested in S. cerevisiae
m-calpain inh: inhibitors of pig calpain II; purified calpain II, fluorogenic peptide substrate, 30 min; inhibition, % at 16 µM; 0.37% of 220,000 active; AID 1236;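 active = inhibition above about 50%, limit read from the data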
ROMK primary: modulators of human ROMK potassium channel; P48048; Tet-inducible ROMK, thallium flux fluorescence; actives lie on both sides; B-score at 10 µM; 2% of 130,000 active; AID 1918;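 active = signal ratio slope over the read window, or its plate-corrected B-score, at least 3 SD from the plate mean, either direction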;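 note: B-score of the F/F0 ratio slope over 7 to 12 s after thallium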
Cl transport mod: modulators of human KCC2 chloride dependent transport | 2.2% of 190,000 active | KCC2 cells, thallium flux FluoZin-2 fluorescence | AID 1456 | Q9H2X9 | B-score of Tl+ flux slope (higher = more flux/activation; lower = inhibition) at 10 µM;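 active = thallium flux slope and its plate-corrected score both differing from the plate sample mean at a set confidence after two filtering rounds, in either direction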;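 note: slope of fluorescence scaled to starting intensity during 10 to 20 s after thallium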
Target sequence (Q9H2X9 whole entry, looked up): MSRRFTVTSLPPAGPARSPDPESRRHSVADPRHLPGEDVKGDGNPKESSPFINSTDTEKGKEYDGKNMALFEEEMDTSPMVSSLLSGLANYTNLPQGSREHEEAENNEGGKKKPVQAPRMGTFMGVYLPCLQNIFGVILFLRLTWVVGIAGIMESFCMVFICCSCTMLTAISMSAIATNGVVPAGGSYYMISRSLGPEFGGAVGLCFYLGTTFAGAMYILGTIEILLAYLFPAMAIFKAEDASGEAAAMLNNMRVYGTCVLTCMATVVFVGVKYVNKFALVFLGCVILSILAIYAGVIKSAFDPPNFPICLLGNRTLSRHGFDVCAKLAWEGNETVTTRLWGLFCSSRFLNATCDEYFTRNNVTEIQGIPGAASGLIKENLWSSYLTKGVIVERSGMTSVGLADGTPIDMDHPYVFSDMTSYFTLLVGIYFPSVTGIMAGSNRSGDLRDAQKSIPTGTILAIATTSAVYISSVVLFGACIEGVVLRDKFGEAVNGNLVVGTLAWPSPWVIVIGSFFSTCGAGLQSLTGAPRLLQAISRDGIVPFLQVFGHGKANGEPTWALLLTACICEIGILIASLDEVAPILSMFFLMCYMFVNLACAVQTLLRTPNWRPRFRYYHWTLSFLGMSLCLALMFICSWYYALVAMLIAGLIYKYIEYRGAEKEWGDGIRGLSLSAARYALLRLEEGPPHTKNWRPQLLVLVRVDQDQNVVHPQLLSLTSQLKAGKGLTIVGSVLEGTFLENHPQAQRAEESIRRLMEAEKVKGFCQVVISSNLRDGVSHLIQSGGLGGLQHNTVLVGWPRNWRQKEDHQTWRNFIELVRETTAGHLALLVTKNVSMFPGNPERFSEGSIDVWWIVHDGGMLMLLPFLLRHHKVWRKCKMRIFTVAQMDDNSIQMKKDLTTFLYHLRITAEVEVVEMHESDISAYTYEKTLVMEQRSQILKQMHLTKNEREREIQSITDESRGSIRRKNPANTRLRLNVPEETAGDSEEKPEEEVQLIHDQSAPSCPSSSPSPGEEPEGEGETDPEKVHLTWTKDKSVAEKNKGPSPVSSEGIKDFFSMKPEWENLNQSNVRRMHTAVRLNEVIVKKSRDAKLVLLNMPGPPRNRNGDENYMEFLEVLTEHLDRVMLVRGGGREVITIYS
KCC2 secondary: confirmation of human KCC2 transport modulators | shares compounds with Cl transport mod | AID 1713 | normalised thallium flux (F/F0 slope) at 10 µM | 15% of 3,700 active | HEK293-KCC2, thallium flux, FluoZin2 fluorescence; active compounds read high;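 active = thallium flux slope above the same plate's solvent-only control mean plus 3 SD; inconclusive = the two replicate wells disagree; inactive = no significant difference from solvent-only control wells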
KCC2 bumet counter: bumetanide-insensitive thallium flux in KCC2 cells with ouabain, counter-screen; shares compounds with Cl transport mod; 49% of 3,700 active; normalized thallium flux at 10 µM; AID 1714; HEK293-KCC2 + bumetanide/ouabain, thallium flux FluoZin2; active compounds read high;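 active = thallium entry rate above the same plate's blocked-transporter control wells by more than 3 SD; inconclusive = the two repeat wells disagree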;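 note: raw slope of fluorescence over initial fluorescence between 10 and 20 s after thallium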
KCC2 sec2: KCC2 (human) modulation, second secondary assay. shares compounds with Cl transport mod. HEK293-KCC2, thallium flux FluoZin2 fluorescence; actives lie on both sides; F/F0 rise rate, 10–20 s post-thallium. normalized thallium flux at 10 µM. 23% of 3,700 active. AID 1715;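 active = thallium flux slope more than 3 SD above or below the plate's solvent-only control mean, mostly below; inconclusive = the two repeat wells disagreed; inactive = no significant shift from solvent-only controls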
HEK293 Tl flux: acts in parental HEK cells, KCC2 counter-screen | shares compounds with Cl transport mod | HEK293 parental cells, thallium flux FluoZin2, ouabain; baseline-ratio fluorescence slope, 10–20 s after thallium | thallium flux rate (normalised fluorescence) at 10 µM | 46% of 3,700 active;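 active = thallium flux rate significantly above the same plate's solvent-only control wells, beyond their mean plus 3 SD; inconclusive = the two replicate wells gave conflicting results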
KCC2 retest ouab: modulates human KCC2 on retest with ouabain; shares compounds with Cl transport mod; HEK293-KCC2, thallium flux FluoZin2 fluorescence; bidirectional: low = inhibitor, high = activator; raw Tl+ flux slope (below DMSO = inhibition, above = activation) at 10 µM; 48% of 3,700 active;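 active = thallium flux slope beyond 3 SD from same-plate DMSO control mean in most replicates, usually higher, sometimes lower; inconclusive = repeat tests gave conflicting results; inactive = no significant difference from controls in most replicates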;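 note: slope of initial-normalized fluorescence between seconds 10 and 20 after thallium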
HEK293 Tl flux2: counter-screen for KCC2 modulators: effect in parental HEK293 cells; shares compounds with Cl transport mod; thallium flux FluoZin-2 fluorescence slope; thallium flux slope at 10 µM; 33% of 3,700 active;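 active = thallium flux slope above the same plate's solvent-control mean plus 3 SD in both duplicate wells; inconclusive = duplicate wells that disagreed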;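 note: run without ouabain in cells lacking the KCC2 cotransporter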
Of the large screens only hits and unclear results are named; the others gave an inactive call (follow-up assays come after a bar, where shown).

C=CCn1c(O)c(N=NC(=S)Nc2cccc(C)c2)c2ccccc21	Lmaj promast 98.7, Cl transport mod 82.2 | KCC2 secondary inactive | KCC2 bumet counter 0.0839 | KCC2 sec2 0.0568 | HEK293 Tl flux 0.0295 | KCC2 retest ouab 0.0626 | HEK293 Tl flux2 0.0231
O=C(NC(=S)Nc1ccc(CN2CCOCC2)cc1)c1cc2ccccc2o1	Cl transport mod 12 | KCC2 secondary inactive | KCC2 bumet counter 0.016 | KCC2 sec2 inactive | HEK293 Tl flux 0.02 | KCC2 retest ouab 0.029 | HEK293 Tl flux2 0.015
Cc1cc(C)cc(C(=O)NCC(=O)OCC(=O)Nc2ccc(C)cc2Br)c1	none (no result: ROMK primary)
CCC(=O)Nc1cc(C(=O)OCC(=O)c2ccccc2)ccc1C	none (no result: Cl transport mod)
Cc1cccc(-n2cnc3c(sc4nc(N5CCOCC5)c5c(c43)CCCC5)c2=O)c1	none (no result: Lmaj promast, WT yeast gro inh, ROMK primary)
OCCN(CC#CCn1c2ccccc2c2ccccc21)CCO	none (no result: Lmaj promast, WT yeast gro inh)
Cc1ccc(CNC(=O)C2CCC(CNc3nc(=S)[nH]c4ccccc34)CC2)cc1 (configuration not stated)	none
Cc1ccc2[nH]c(=S)cc(C)c2c1	Cl transport mod 20.6 | KCC2 secondary inactive | KCC2 bumet counter inconclusive | KCC2 sec2 inactive | HEK293 Tl flux inconclusive | KCC2 retest ouab inconclusive | HEK293 Tl flux2 0.019
CC(=O)N1N=C(c2ccc3ccccc3c2)OC12CCCC2	none (no result: Lmaj promast, WT yeast gro inh, ROMK primary)
COC(=O)c1ccc(CN(c2ccc(C)cc2)S(=O)(=O)c2ccc3c(c2)OCCO3)o1	none (no result: ROMK primary)
Cn1cnc2c1c(=O)[nH]c(=O)n2C	none (no result: Lmaj promast, WT yeast gro inh, ROMK primary) | KCC2 secondary inactive | KCC2 bumet counter inactive | KCC2 sec2 inactive | HEK293 Tl flux inactive | KCC2 retest ouab inactive | HEK293 Tl flux2 inactive
CC(=O)NNC(=O)c1sc(=S)n2c1[nH]c(=O)c1sccc12	Cl transport mod 8.19 | KCC2 secondary inactive | KCC2 bumet counter 0.0103 | KCC2 sec2 inactive | HEK293 Tl flux 0.0121 | KCC2 retest ouab inconclusive | HEK293 Tl flux2 0.0118
Cc1nn(Cc2c(F)c(F)c(F)c(F)c2F)c(C)c1NC(=O)c1ccc(COc2ccccc2Cl)o1	Cl transport mod -6.4 (no result: ROMK primary) | KCC2 secondary inactive | KCC2 bumet counter inactive | KCC2 sec2 inactive | HEK293 Tl flux inactive | KCC2 retest ouab 0.015 | HEK293 Tl flux2 inactive
COC(=O)c1cnn(-c2ccc(F)cc2F)c1/C=N/NC(=S)NC(C)(C)C	Cl transport mod 7.8 (no result: Lmaj promast, WT yeast gro inh) | KCC2 secondary inactive | KCC2 bumet counter 0.051 | KCC2 sec2 inactive | HEK293 Tl flux 0.017 | KCC2 retest ouab inactive | HEK293 Tl flux2 inconclusive
Cc1cccc(NC(=S)N/N=C2/CCCCc3ccccc32)c1	WT yeast gro inh 63, Cl transport mod 7.9 | KCC2 secondary inactive | KCC2 bumet counter 0.036 | KCC2 sec2 0.046 | HEK293 Tl flux 0.042 | KCC2 retest ouab 0.037 | HEK293 Tl flux2 0.024
CC1(C)CC(=O)C2=C(C1)c1c(ccc3ccccc13)NC2c1cc([N+](=O)[O-])cc([N+](=O)[O-])c1O (configuration not stated)	Cl transport mod -4.47 | KCC2 secondary inactive | KCC2 bumet counter inactive | KCC2 sec2 0.0269 | HEK293 Tl flux inconclusive | KCC2 retest ouab 0.0157 | HEK293 Tl flux2 inactive
CC1CCCC(NC(=O)CCn2c(=S)oc3ccccc32)C1C (configuration not stated)	none (no result: Lmaj promast, WT yeast gro inh) | KCC2 secondary inactive | KCC2 bumet counter inactive | KCC2 sec2 inactive | HEK293 Tl flux inactive | KCC2 retest ouab inactive | HEK293 Tl flux2 inconclusive
S=c1nc2ccccc2c2nc(-c3ccccc3)[nH]n12	WT yeast gro inh 71.0, Cl transport mod 32.3 (no result: ROMK primary) | KCC2 secondary 0.0301 | KCC2 bumet counter 0.0459 | KCC2 sec2 inactive | HEK293 Tl flux 0.013 | KCC2 retest ouab 0.0413 | HEK293 Tl flux2 0.0169
S=C(Nc1ccccc1)Nc1cccc(Cl)c1Cl	Cl transport mod 17.1 | KCC2 secondary inactive | KCC2 bumet counter 0.0161 | KCC2 sec2 inactive | HEK293 Tl flux 0.0121 | KCC2 retest ouab inconclusive | HEK293 Tl flux2 0.0138
CCOc1ccccc1C(=O)Nc1cccc(-c2nnc(-c3ccccc3)o2)c1	none (no result: ROMK primary)
Cc1ccc(-c2nn(-c3ccccc3)cc2/C=N/n2c(-c3cccs3)n[nH]c2=S)cc1	Cl transport mod 4.6 (no result: Lmaj promast, WT yeast gro inh) | KCC2 secondary inactive | KCC2 bumet counter 0.0094 | KCC2 sec2 inactive | HEK293 Tl flux 0.018 | KCC2 retest ouab inactive | HEK293 Tl flux2 inactive
O=C(COc1ccc(Br)cc1)N1CCC(c2ccccc2)C1 (configuration not stated)	none (no result: ROMK primary)
C=CCN1C(=O)N(/C=C/C)c2cccc3cccc1c23	Cl transport mod 7.61 | KCC2 secondary inactive | KCC2 bumet counter inactive | KCC2 sec2 inactive | HEK293 Tl flux 0.00568 | KCC2 retest ouab inactive | HEK293 Tl flux2 inactive
Oc1c(N=NC(=S)Nc2ccccc2F)c2ccccc2n1Cc1ccccc1	Lmaj promast 95.6, Cl transport mod 20.6 | KCC2 secondary inconclusive | KCC2 bumet counter 0.046 | KCC2 sec2 inactive | HEK293 Tl flux inconclusive | KCC2 retest ouab 0.0298 | HEK293 Tl flux2 inconclusive
O=C(c1ccc(N2CCCC2=O)cc1)N1CCN(c2ccccc2)CC1	none (no result: Cl transport mod)
Cc1cc(C)c(S(=O)(=O)/N=C2/C=C(SCC(=O)O)C(=O)c3ccccc32)cc1C	Lmaj promast 99.9, WT yeast gro inh 66.1, Cl transport mod -4.2 | KCC2 secondary inactive | KCC2 bumet counter 0.00699 | KCC2 sec2 inconclusive | HEK293 Tl flux inactive | KCC2 retest ouab inactive | HEK293 Tl flux2 inactive
Cc1nc(=S)c2c([nH]1)-c1ccccc1CC21CCCCC1	Cl transport mod 77 (no result: Lmaj promast, WT yeast gro inh, ROMK primary) | KCC2 secondary 0.02 | KCC2 bumet counter 0.1 | KCC2 sec2 inactive | HEK293 Tl flux 0.04 | KCC2 retest ouab 0.068 | HEK293 Tl flux2 0.011
CCN(CC)c1ccc(/C=N/Nc2nn[nH]n2)cc1	none (no result: Lmaj promast, WT yeast gro inh, ROMK primary)
COc1ccccc1N(CC(=O)N(c1ccccc1)C(C)C)S(=O)(=O)c1cccs1	none
O=C(CNS(=O)(=O)c1ccccc1)NCc1cccnc1	none
C=CCn1c(CSc2nc3ccccc3s2)n[nH]c1=S	Cl transport mod -4.42 (no result: ROMK primary) | KCC2 secondary inactive | KCC2 bumet counter 0.00932 | KCC2 sec2 0.0237 | HEK293 Tl flux 0.00992 | KCC2 retest ouab 0.0144 | HEK293 Tl flux2 inconclusive
Fc1ccc(NC(=S)N2CCOCC2)cc1Cl	none (no result: ROMK primary, Cl transport mod)
CCC(OC(=O)C1=Cc2ccccc2OC1)C(=O)NCc1ccco1 (configuration not stated)	Cl transport mod -2.8 | KCC2 secondary inactive | KCC2 bumet counter inactive | KCC2 sec2 inactive | HEK293 Tl flux inactive | KCC2 retest ouab inconclusive | HEK293 Tl flux2 inactive

High-throughput results deposited in PubChem BioAssay by several laboratories.
